Bioassay records (PubChem)
This is one part of a sample in which hits are shown more often than they occur.
KDM5B inh – KDM5B demethylase inhibition; hit rate 2.6% among 220,000; KDM5B demethylase, FDH-coupled NADH fluorescence (FDH is formaldehyde dehydrogenase); Potency, µM (titrated, usually from 57.7 µM), actives largely listed as inhibitors; active = well fitted inhibition curve with a large enough effect; note: 0% is about no effect; nearly all actives have a fitted effect of over 70% in size
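Compound dilutions met 200 nM (final) KDM5BΔAP for 10 min at room temperature before substrate addition. The substrate mix held 12.5 µM H3K4me3 with cofactors 25 µM α-ketoglutarate and 50 µM Fe²⁺. NADH signal gain over 30 min defined activity.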
The depositor's hits bear a star. Potency is the fitted concentration of half-maximal effect.

`CN(C)C[C@@H]1CN(c2ccncn2)C[C@H]1NC(=O)c1ccc2ncccc2c1` gave KDM5B inh inactive.
`COc1ccc(-c2ccnc3nc(Cc4ccc(F)cc4)nn23)c(F)c1` gave KDM5B inh 25.1µM*.
Cc1cccc(NC(=O)c2nn(C)c(=O)c3ccccc23)c1 was read as KDM5B inh inactive.
For O=C(CC1CCN(C(=O)Nc2cccc(F)c2)C1)NC1CC1 (configuration not stated) the results were KDM5B inh inactive.
For Cc1cc(=O)n(CC(=O)Nc2ccc(C(C)C)cc2)c(N2CCOCC2)n1 the results were KDM5B inh inactive.
`COc1ccc(-c2cc(-c3c(C)noc3C)c3cncn3c2)cc1` gave KDM5B inh 31.6µM*.
`Cc1cccc(C(=O)N2CCC(Cc3nncn3CC3CC3)CC2)c1` gave KDM5B inh inactive.
`CC(C)CN(C(=O)COC(=O)c1n[nH]c2ccccc12)C1CCS(=O)(=O)C1` (configuration not stated) gave KDM5B inh inactive.
For Cc1nnnn1-c1cccc(C(=O)N2CC[C@@](O)(C3CCOCC3)[C@H](C)C2)c1 the results were KDM5B inh inactive.
`Cc1ccc(C(=O)/C=C/c2cccc(/C=C/C(=O)c3ccc(C)o3)c2)o1` gave KDM5B inh inactive.
Screening COc1ccccc1/C=C/c1nc(C#N)c(N(C)Cc2ccccc2)o1 returned KDM5B inh inactive.
`Cc1cc2cc(-c3c(C)noc3C)nc(N(C)C)c2o1` gave KDM5B inh inactive.
Cc1ccc(C)c(-c2cc3c(=O)n(CCNC(=O)c4ccc(N(C)C)cc4)ccn3n2)c1 was read as KDM5B inh 35.5µM*.
For CCC(=O)N1CCc2ccc(C(=O)NC3CC3)cc21 the results were KDM5B inh inactive.
CCn1nccc1C(=O)N1CCC(N2C(=O)C(OC)C23CCOCC3)CC1 (configuration not stated) was read as KDM5B inh inactive.
`COCCNc1ncc(-c2cccc(N[S+](C)(=O)[O-])c2)c2c1OCC2` gave KDM5B inh 35.5µM*.
Screening COc1ncccc1-c1cc(-c2c(C)noc2C)cc2c1C(=O)N(C)C2=O returned KDM5B inh inactive.
Screening CC1CCCN(C(=O)COc2ccccc2-c2noc(-c3ccc(Cl)cc3)n2)C1 (configuration not stated) returned KDM5B inh inactive.
CCCn1nc(C)cc1CN(C)c1ccc(NC(=O)c2ccccc2C)cc1C(=O)O was read as KDM5B inh inactive.
O=c1c2c(CO)c(-c3ccccc3)nn2ccn1CCc1ccccc1 was read as KDM5B inh inactive.
COc1ccc(NC(=O)c2ccc3c(c2)C2(CCCN(C)C2)CN3C)cc1 (configuration not stated) was read as KDM5B inh inactive.
Screening CC(=O)Nc1ccc(CC(=O)N2CCc3c(nc4cc(-c5ccccc5Cl)[nH]n4c3=O)C2)cc1 returned KDM5B inh 25.1µM*.
`COc1cccc(CC(=O)N2C[C@@H](Oc3ccccc3)C[C@@H]2C(=O)N2CCOCC2)c1` gave KDM5B inh inactive.
`Cc1ccc(NC(=O)CCn2cnc3c2c(=O)n(C)c(=O)n3C)c(C)c1` gave KDM5B inh inactive.
For Cc1ccc(Oc2c(CCC(=O)NC(C)C)c(C)nn2-c2ccccc2)cc1 the results were KDM5B inh inactive.
c1ccc(N2CCN(CCNCC3CNc4ccnn4C3)CC2)cc1 (configuration not stated) was read as KDM5B inh inactive.
`COc1ccc(CN2CCNc3cnc(Nc4cccnc4)cc3C2)cc1O` gave KDM5B inh 35.5µM*.
`Cc1cc(C)cc(NCc2ccccc2CO)c1` gave KDM5B inh inactive.
COc1ccc2nc3n(c2c1)[C@@H](CNC(=O)c1ccc(F)cc1)COC3 was read as KDM5B inh 35.5µM*.
For O=C(Cc1c[nH]c2ncc(-c3cccnc3)cc12)NC1CCOCC1 the results were KDM5B inh inactive.
For O=C(C1CC=CC1)N1CCN(C(=O)N2CC3CC(C2)[C@H]2CCCC(=O)N2C3)CC1 (some centres not stated) the results were KDM5B inh inactive.
`CNC(=O)[C@@H](c1ccc(Cl)cc1)N1CCC[C@H]1C(=O)NCCOC` gave KDM5B inh inactive.
CC(=O)Nc1cccc(-c2nc(-c3c(C)noc3C)cc3c2cc(-c2ccccc2)n3C)c1 was read as KDM5B inh 35.5µM*.
Screening COCCN1CCC2(CCC1=O)CN(C(=O)NC(C)C)CCN2C (configuration not stated) returned KDM5B inh inactive.
COc1ccc2[nH]c3c(c2c1)CCNC31CCN(C(=O)c2ccc(C)nc2)CC1 was read as KDM5B inh inactive.
O=S(=O)(NCc1cn2ccsc2n1)c1ccccc1 was read as KDM5B inh inactive.
CS(=O)(=O)N1CCC(C2CCN(C(=O)c3ccc4c(c3)OCO4)C2)CC1 (configuration not stated) was read as KDM5B inh inactive.
CN1C(=O)CCCCC1C(=O)N1CCc2ccccc21 (configuration not stated) was read as KDM5B inh inactive.
`CN1CCN(C(=O)c2cc3cc(Cl)cc(Cl)c3oc2=O)CC1` gave KDM5B inh inactive.
CN(C)C(=O)c1ccc(F)c(F)c1 was read as KDM5B inh inactive.
For COC(=O)CNC(=O)c1nc(C(C)(C)C)c2cnccn12 the results were KDM5B inh 112µM*.
For COCC(=O)Nc1ccc(-c2noc([C@@H]3CCCN3Cc3cccnc3)n2)cn1 the results were KDM5B inh inactive.
COc1ccccc1CCNC(=O)CCSc1nc(Cl)nc2nc[nH]c12 was read as KDM5B inh inactive.
`Cc1noc(-c2ccccc2Cl)c1C(=O)NCCCc1ccccc1` gave KDM5B inh inactive.
For CCn1nccc1C(=O)N1CCC(Cc2ccc(C(=O)NCCOC)cc2)CC1 the results were KDM5B inh inactive.
For C=CCNC(=O)c1ccc(N2CC3CC(C2)[C@H]2CCCC(=O)N2C3)nc1 (some centres not stated) the results were KDM5B inh 25.1µM*.
Screening Cc1noc(-c2cccc(F)c2)c1C(=O)NCc1cccc2ccccc12 returned KDM5B inh inactive.
`C1CCC(c2nc(CCOCC3CC3)no2)NC1` (configuration not stated) gave KDM5B inh inactive.
CC(=O)Nc1ccc(C2(C(=O)NCc3cccs3)CCCCC2)cc1 was read as KDM5B inh inactive.
Screening Cc1noc(C)c1S(=O)(=O)N1CCC(c2noc(-c3cccnc3)n2)C1 (configuration not stated) returned KDM5B inh inactive.
Screening COCc1nc2nccc(-c3cc(OC)c(OC)c(OC)c3)n2n1 returned KDM5B inh inactive.
For c1cc(-c2ccnc3nc(C4CCCCC4)nn23)ccn1 the results were KDM5B inh 31.6µM*.
`Cc1ccccc1C(=O)N[C@@H]1CN(S(C)(=O)=O)C[C@H]1CN(C)C` gave KDM5B inh inactive.
For Cc1cc(C(=O)NCC2Cn3cccc3CN2Cc2ccccc2)n[nH]1 (configuration not stated) the results were KDM5B inh 31.6µM*.
Screening Cc1cc(C(=O)N2CCCC(n3c(C)cnc3C3CC3)C2)n(C)n1 (configuration not stated) returned KDM5B inh inactive.
Cc1noc(C)c1-c1cc2c(c(-c3cccc(S(C)(=O)=O)c3)c1)C(=O)N(C)C2 was read as KDM5B inh inactive.
For CCOc1ccc(S(=O)(=O)Nc2ccccc2-c2nnc3n2CCCCC3)cc1OCC the results were KDM5B inh inactive.
